PubChem BioAssay (NCATS)
Inconclusive results are not listed. The source made the active and inactive calls. Calls come from the whole dose curve; as a rule, active = well fitted curve in the direction sought with a large enough effect; inconclusive = small, poorly fitted or top-dose-only effect, or another doubt; inactive = no such curve, though single readings can be large; an effect the other way counts as inactive or inconclusive.

Tests used:
[1] = MultiTox-Fluor Cytotoxicity Assay - LYMP1-003 - Live Cells (AID 962);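 note: cells exposed to compound for 16 hours at 37 °C; cytotoxic hits lower the live-cell protease signal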
How it was run: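 Human lymphoblastoid line LYMP1-003 in complete culture medium, treated 16 hr with titrated compounds. Viable cells quantified via cell-permeant GF-AFC substrate fluorescence; AC50 derived by Hill fitting.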

[2] = Cell Viability - LYMP1-003 - Assay at 24 hr (AID 963)
How it was run: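 The lymphoblastoid line was treated with titrated compounds for 24 hours, and viable cell number estimated from luciferase-based ATP luminescence.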

[3] = Cell Viability - LYMP1-003 - Assay at 40 hr (AID 964); note: series mostly up to about 92 µM; nearly all actives have a fitted effect of over 60% in size
How it was run: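 Acute toxicity is scored as a concentration-dependent loss of intracellular ATP in LYMP1-003 cells (2500/well, complete medium) after 40 hr at 37 C, measured by CellTiter-Glo luminescence; AC50 values derive from standard Hill modelling.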

[4] = Cell Viability - LYMP2-003 (AID 965);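 note: cells exposed to compounds for 24 h before reading; nearly all actives have a fitted effect of over 50% in size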
How it was run: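 CellTiter-Glo luminescence (cellular ATP) after 24 h compound exposure at 37 C in complete medium; 2500 cells/well, 5 h settling beforehand. Concentration-response fitted to standard Hill equation for AC50. Tetraoctylammonium bromide served as positive control.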

[5] = Cell Viability - LYMP2-004 (AID 966); note: nearly all actives have a fitted effect of over 65% in size
How it was run: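 Viable-cell number estimated from ATP luminescence (CellTiter-Glo) in 2500 human lymphoblastoid cells/well after 24 hr at 37 C with compound. AC50 fitted to the standard Hill equation.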

[6] = Cell Viability - LYMP2-005 (AID 967); note: series mostly up to about 92 µM
How it was run: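 Steps: seed 2500 LYMP2-005 cells/well, incubate 5 h at 37 C, add compound, incubate 24 h at 37 C, add CellTiter-Glo, wait 30 min at RT, read luminescence. Concentration-response data fitted to Hill equation for AC50.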

[7] = Cell Viability - LYMP2-009 (AID 968); note: series mostly up to about 92 µM; nearly all actives have a fitted effect of over 55% in size
[8] = Cell Viability - LYMP2-011 (AID 969); note: nearly all actives have a fitted effect of over 60% in size
How it was run: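 Cells seeded at 2500 per well rest 5 hr before compound addition, then incubate 24 hr at 37 C. CellTiter-Glo reagent is added for 30 min at room temperature before luminescence detection.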

[9] = Cell Viability - LYMP2-013 (AID 970); note: series mostly up to about 92 µM; nearly all actives have a fitted effect of over 55% in size
How it was run: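 In complete culture medium, human lymphoblastoid cells were dosed for 24 hr at 37 C, with tetraoctylammonium bromide (6.4pM to 92 uM) as positive control. Viability reflects luciferase-based ATP signal; AC50 derived from concentration-response curves.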

[10] = Cell Viability - LYMP2-015 (AID 971); note: nearly all actives have a fitted effect of over 55% in size
How it was run: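 AC50 values reflect Hill-model fits of ATP-based luminescence (CellTiter-Glo) from a human lymphoblastoid line, 2500 cells/well, treated 24 hr at 37 C.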

[11] = Cell Viability - LYMP2-017 (AID 972); note: series mostly up to about 92 µM; nearly all actives have a fitted effect of over 55% in size
How it was run: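 In this qHTS format, lymphoblastoid cells in complete medium receive test compound for a day at 37 C before ATP content is quantified by luciferase luminescence. Reported AC50 figures come from standard Hill-equation curve fitting.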

[12] = Cell Viability - LYMP2-019 (AID 973); note: nearly all actives have a fitted effect of over 55% in size
How it was run: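 AC50 values come from Hill-equation modelling of qHTS concentration-response curves, where viability is measured as luciferase-based ATP luminescence in the lymphoblastoid line after 24 hr compound exposure in complete culture medium.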

[13] = Cell Viability - LYMP2-021 (AID 974)
How it was run: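 In qHTS format, compounds are tested against 2500 lymphoblastoid cells per well for 24 h; viable cell number is inferred from ATP-driven luciferase light, and Hill-equation fitting yields AC50 values.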

[14] = Cell Viability - LYMP2-023 (AID 975)
How it was run: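 In this qHTS, ATP-based luciferase luminescence (CellTiter-Glo) is quantified in human lymphoblastoid cells after 24 hr compound treatment at 37 C; tetraoctylammonium bromide serves as positive control. Concentration-response curves are Hill-fitted to give AC50.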

[15] = Cell Viability - LYMP2-025 (AID 976); note: series mostly up to about 92 µM
How it was run: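 Luminescent ATP readout after 24 hr treatment of a human lymphoblastoid line (LYMP2-025, 2500 cells/well, 37 C). Reagent developed 30 min at room temperature; AC50 fitted with the Hill equation.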

[16] = Cell Viability - LYMP2-002 (AID 977); note: series mostly up to about 92 µM
How it was run: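 Human lymphoblastoid cells (2500/well) in complete medium were preincubated 5 hr at 37 C, then exposed to compounds for 24 hr at 37 C. Intracellular ATP was read by CellTiter-Glo luminescence; AC50 came from Hill-equation concentration-response fits.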

[17] = Cell Viability - LYMP2-006 (AID 978); note: series mostly up to about 92 µM; nearly all actives have a fitted effect of over 60% in size
How it was run: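 qHTS, 1536-well; 2500 cells/well, 5 hr 37 C; cpd 24 hr 37 C; CellTiter-Glo 30 min RT; luminescence. Tetraoctylammonium bromide pos. ctrl. AC50 via Hill eqn.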

[18] = Cell Viability - LYMP2-007 (AID 979);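 note: cells exposed to compound for 24 h before reading; nearly all actives have a fitted effect of over 60% in size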
How it was run: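 Measured via luciferase-based ATP quantitation: lymphoblastoid cells, 24 hr compound exposure at 37 C, AC50 from Hill fits.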

[19] = Cell Viability - LYMP2-008 (AID 980); note: nearly all actives have a fitted effect of over 60% in size
How it was run: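 Measured: ATP-dependent luminescence, proportional to viable cell number, in human lymphoblastoid cells treated 24 hr with compound in complete culture medium. Values are AC50s from Hill-equation modelling of qHTS titrations.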

[20] = Cell Viability - LYMP2-010 (AID 981); note: nearly all actives have a fitted effect of over 55% in size
How it was run: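 This 24 hr viability screen uses LYMP2-010 lymphoblastoid cells, quantifies ATP via luciferase luminescence, and derives AC50 from Hill fits of qHTS concentration-response data.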

Measured: outcome

CC(=O)C(C)=O
inactive: all assays above

NC(=O)c1ccccc1
not listed: [6]
inactive: all other assays above
